In PubChem BioAssay AID720628 (The Scripps Research Institute Molecular Screening Center, 2013):
The other results are listed elsewhere or left out. Unmarked numbers belong to inactive results. The source made the active and inactive calls.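 How the source made its calls: active means inhibition above the campaign cutoff, the mean of compounds within control limits plus 3 SD (cut at about 14% in these data); inactive means the rest.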

Target: Fibrinogen beta chain (Homo sapiens) (UniProt P02675)
Assay: Tn7 displacement from DD(E) complex – biochemical, fluorescence polarization, human fibrin, Tn7 probe, confirmation (AID 720628);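 further: 100% = median FP of high control wells holding Aha-Tn7 inhibitor peptide; displacers lower polarization since freed probe rises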
Conditions: FP displacement of TRITC-Tn7 peptide from DD(E); at 8.3 µM; active compounds read high; 0% set at plate's compound-well median

Fibrinogen beta chain (Homo sapiens), sequence (P02675 whole entry, looked up): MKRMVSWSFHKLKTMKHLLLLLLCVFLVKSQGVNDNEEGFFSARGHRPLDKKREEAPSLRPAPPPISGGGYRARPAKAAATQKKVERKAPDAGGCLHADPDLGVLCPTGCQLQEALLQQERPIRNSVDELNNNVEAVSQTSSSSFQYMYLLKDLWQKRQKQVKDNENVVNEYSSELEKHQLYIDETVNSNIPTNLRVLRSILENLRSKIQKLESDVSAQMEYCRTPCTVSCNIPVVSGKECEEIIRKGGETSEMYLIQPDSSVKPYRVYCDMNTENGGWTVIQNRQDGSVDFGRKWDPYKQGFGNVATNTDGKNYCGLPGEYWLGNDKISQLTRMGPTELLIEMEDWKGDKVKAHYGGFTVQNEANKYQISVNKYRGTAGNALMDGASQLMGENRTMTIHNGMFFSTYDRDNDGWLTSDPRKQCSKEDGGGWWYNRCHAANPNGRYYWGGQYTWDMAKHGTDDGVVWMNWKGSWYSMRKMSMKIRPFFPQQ

Compound	inhibition
CC(C)(C)c1cc(CN2CCN(CCC#N)CC2)cc(C(C)(C)C)c1O	3.96%
O=C(Nc1ccon1)c1sc2ccccc2c1Cl	6.87%
COc1cccc(N2CC(NS(=O)(=O)c3cccs3)CC2=O)c1 (configuration not stated)	0.77%
Cn1c(CC(=O)NNC(=O)c2ccccc2F)nc2ccccc21	4.13%
COc1ccc(S(=O)(=O)c2c[nH]c(=S)[nH]c2=O)cc1Cl	-1.93%
C#CCNc1ccc(C(=O)OCC)cc1	19.9% (active)
COc1ccc(-c2nc(CCNC(=O)c3ccc(Br)o3)cs2)cc1	1.25%
O=C(CSc1nnc(-c2ccccn2)n1-c1ccc(Cl)cc1)Nc1ccccc1-c1ccccc1	2.95%
Oc1ccc2ccc3cccc[n+]3c2c1	20.3% (active)
O=C(COC(=O)/C=C/c1ccc(OC(F)F)cc1)NC1CCCCC1	6.98%
CN1C(=O)c2cccc3c(N)ccc(c23)C1=O	30.8% (active)
O=C(NCc1ccccc1)c1cccc(NC(=O)C2CCCCC2)c1	4.29%
O=C(/C=C/c1ccccc1[N+](=O)[O-])NCC1CCCO1 (configuration not stated)	9.76%
CCOc1ccc(Nc2oc(Cc3ccccc3)nc2C#N)cc1	-1.34%
OC(c1ccccc1)c1nc(-c2cnc3ccccc3c2)cs1 (configuration not stated)	7.29%
Cc1cc2nc3c(=O)[nH]c(=O)nc-3n(C[C@H](O)[C@H](O)[C@H](O)CO)c2cc1C	53.3% (active)
O=C(COC(=O)c1ccc([N+](=O)[O-])cc1Cl)NC(=O)c1ccccc1	2.79%
